# Test results as given in PubChem BioAssay AID588790 (National Center for Advancing Translational Sciences (NCATS), 2011).
# About 85 (7%) of roughly 1,200 compounds were called active. Entries that show only a call come without a potency. Calls follow the shape of the full dose curve. Only a selection was taken, and actives are over-represented in it overall.
# Biological target: Beta-2 adrenergic receptor (Homo sapiens) (UniProt P07550)
# Assay: qHTS assay of beta-arrestin-biased ligands of beta2-adrenergic receptor: Hit Validation with GloSensor
# Settings: W9-Glo22F cells, GloSensor cAMP luminescence, beta2AR agonism; activation: at 46.1 µM (top of the series)
# Description: The concept of biased agonism is an emerging concept of molecular pharmacology which proposes that seven transmembrane receptors (7TMRs) or G protein-coupled receptors (GPCRs), exist in multiple signaling conformations and complexes and that ligands (either agonists or antagonists) can induce signaling biased responses for distinct signal transduction cascades.
# Furthermore, accumulating evidence over the last decade has drawn attention to a novel function of beta-arrestins as signal transducers that scaffold various signaling molecules upon activation of 7TMRs. […] This beta-arrestin-biased signaling presumably leads to distinct physiological outcomes from those by G protein activation.
# Additionally, the active receptor conformations which […] on this beta-arrestin signaling are likely different from those activating G protein signaling
# The goal of this screening project is to discover and optimize novel beta-arrestin-biased ligands for beta2-AR signaling. A luminescent cell-based assay for beta2-AR-mediated agonism, known as the Tango assay, has been validated in which ligand binding of a recombinant beta2-AR and subsequent recruitment of a recombinant beta-arrestin lead to the release of the transcriptional activator tTA, which upregulates transcription of a tTA-responsive luciferase gene. […] After compounds were identified in this primary screen, they were tested in a counter screen that used luminescence as measure through the GloSensor reagent.
# NIH Molecular Libraries Probe Production Network [MLPCN]
# NIH Chemical Genomics Center [NCGC]
# PI: Bryan Roth (UNC) and Bob Lefkowitz (Duke)
# 2 uL of W9-Glo22F cells are dispensed into a white 1536-well plate. They are incubated overnight at 37 deg C at 5% CO2. 23 nL of compounds and controls are pinned into the wells. Then 2 uL of GloSensor is added and the plate is incubated for 10 min at room temperature.The plates are then read on the ViewLux for luminescence.
# Potency is read from the fitted curve at half-maximal effect.
# Beta-2 adrenergic receptor (Homo sapiens), sequence (P07550 whole entry, looked up): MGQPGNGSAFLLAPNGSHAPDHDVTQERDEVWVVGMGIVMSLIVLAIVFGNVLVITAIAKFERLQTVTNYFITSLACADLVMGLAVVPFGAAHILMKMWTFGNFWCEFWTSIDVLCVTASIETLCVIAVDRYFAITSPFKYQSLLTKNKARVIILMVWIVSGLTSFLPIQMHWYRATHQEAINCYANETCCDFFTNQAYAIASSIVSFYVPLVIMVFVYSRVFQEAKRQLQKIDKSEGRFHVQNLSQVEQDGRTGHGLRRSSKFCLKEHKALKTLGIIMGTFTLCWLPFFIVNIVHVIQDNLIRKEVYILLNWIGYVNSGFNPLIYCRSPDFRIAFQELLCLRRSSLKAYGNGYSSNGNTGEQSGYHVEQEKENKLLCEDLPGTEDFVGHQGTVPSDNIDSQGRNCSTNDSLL
SMILES,Potency,activation
O=C(Nc1ccccc1)N1CCCC(c2nc(-c3cccs3)no2)C1 (stereo not drawn),inactive,–
C/C(CC(C)(C)C1CCCCC1)=N\NC(N)=S,inactive,–
Cc1ccc(C(=O)N/C(=C\c2ccco2)C(=O)NCCc2c[nH]c3ccccc23)cc1,inactive,–
C=CCn1c(O)c(N=NC(=S)Nc2ccccc2F)c2cc(S(=O)(=O)N3CCOCC3)ccc21,inactive,–
CCCN=C1N(CC)C[C@@H]2[C@@H]3C(=O)N(C)C(=O)[C@@H]3[C@](CC)(C(=O)OC)N12,inactive,–
NC(=S)N/N=C1\CCOc2ccc(F)cc21,inactive,–
CC1CN(C(=S)NC(=O)c2ccc([N+](=O)[O-])cc2)CC(C)O1 (stereo not drawn),inactive,–
Nc1c(Cl)ncnc1N/N=C/c1ccc2ccccc2n1,inactive,–
COc1ccc(NC(=O)c2cc3c(-c4ccc(OC)c(OC)c4)nn(C)c3s2)cc1OC,inactive,–
Clc1cccc(Cl)c1C1Nc2cccc3cccc(c23)N1,inactive,–
COc1cnc(-c2ccccn2)nc1Oc1ccccc1,29.1 µM (active),–
NC(=S)NN=C(Cc1ccccc1)Cc1ccccc1,32.6 µM (active),–
COc1ccc(Oc2nc(-c3ccncc3)nc3ccccc23)cc1,29.1 µM (active),–
COC(=O)CSc1ccc2nnc(-c3ccc(OC)c(OC)c3)n2n1,25.9 µM (active),–
C=CCNC(=S)Nc1cc(C)ccn1,inactive,–
Oc1ccc(NCc2ccc(OCc3ccccc3)cc2)cc1,inactive,–
CC(C)OC(=O)c1cn(-c2ccccc2)nc1-c1ccco1,23.1 µM (active),–
S=C(NN=C1CCN(Cc2ccccc2)CC1)NC1CCCCC1,inactive,–
CCN(CC)S(=O)(=O)c1ccc(N=Nc2c(C)[nH]n(C(N)=S)c2=O)cc1,inactive,–
CCN(CC)C(=O)CN(c1cccc(OC)c1)S(=O)(=O)c1ccc(C)cc1,inactive,–
CC1CCN(c2c(NCc3ccc(C(=O)NCCc4ccc(Cl)cc4)cc3)c(=O)c2=O)CC1,inactive,–
NC(=S)N=Nc1c(O)n(CCCl)c2ccccc12,25.9 µM (active),–
Cc1cc(C(=O)CN2C(=O)NC3(CCCc4ccccc43)C2=O)c(C)n1C (stereo not drawn),inactive,–
C/C(=N\NC(=S)NCc1ccccc1)c1ccccc1F,inactive,–
CCC1(C)Nc2ccccc2C(=O)N1O (stereo not drawn),inactive,–

SMILES,Potency,activation
NC(=S)n1[nH]c(-c2ccc([N+](=O)[O-])cc2)c(N=Nc2ccc(Cl)cc2)c1=O,inactive,–
O=C(NCCN1CCOCC1)c1cc(Br)ccc1Cl,inactive,–
Cc1ccc2cccc(SCC(=O)Nc3ccc(F)cc3)c2n1,inactive,–
Cc1ccc(Nc2nc(CSc3nnc(-c4ccccc4C)n3C)cs2)cc1,inactive,–
COc1cc(/C=N/NC(=O)c2cncc(Br)c2)cc([N+](=O)[O-])c1O,inactive,–
C=CC[n+]1c(-c2ccc(C)cc2)csc1NNC(=O)Nc1ccccc1,inactive,–
CN(C)S(=O)(=O)c1cccc(NC(=S)N/N=C/c2ccco2)c1,inactive,–
O=C(Oc1cccc2cccnc12)c1ccc2c(c1)OCCO2,inactive,–
O=C(NCC1CCCO1)c1ccc(CS(=O)(=O)c2ccc(Br)cc2)o1 (stereo not drawn),inactive,–
C=CCOc1ccc2ccccc2c1CNn1c(C)n[nH]c1=S,8.2 µM (active),–
O=C(CN1C(=O)C2C3CC(C(Br)C3Br)C2C1=O)N1CCN(Cc2ccccc2)CC1 (stereo not drawn),inactive,–
O=C(COC(=O)c1n[nH]c(=O)c2ccccc12)NCc1ccccc1,inactive,–
NC(=S)N=Nc1c(O)n(Cc2ccc(F)cc2)c2ccccc12,inactive,–
COc1ccccc1NC(=O)COC(=O)c1ccc2ccccc2n1,inactive,–
C/C(CCC1CC(C)(C)OC1=O)=N\NC(N)=S (stereo not drawn),inactive,–
CCCOc1ccc(C(=O)Nc2nc(C)c(Cc3ccc4c(c3)OCO4)s2)cc1,inactive,–
O=C(COC(=O)c1ccc(CO)cc1)NCc1cccs1,–,80.4% (active)
Cc1cccc(NC(=S)N/N=C/c2cccc([N+](=O)[O-])c2)c1,inactive,–
COc1ccc(/C=C/c2ccc3cccc(O)c3n2)c(OC)c1OC,inactive,–
CC(C)c1ccc(NC(=S)Nc2ccc3cn[nH]c3c2)cc1,inactive,–
Cc1cc(-c2n[nH]c(=S)n2/N=C/C(Cl)=C/c2ccccc2)n[nH]1,36.6 µM (active),–
CCn1c(SCC(=O)N/N=C/C=C\c2ccco2)nc2ccccc21,inactive,–
COc1cc(/C=C2\CC(C(C)(C)C)C/C(=C\c3cc(OC)c(OC)c(OC)c3)C2=O)cc(OC)c1OC (stereo not drawn),inactive,–
O=C(COC(=O)c1ccccn1)c1ccc([N+](=O)[O-])cc1,inactive,–
CC1CC(C)(C)n2c(O)c(N=NC(N)=S)c3cccc1c32 (stereo not drawn),inactive,–

SMILES,Potency,activation
CCNC(=S)N/N=C/c1cccs1,5.8 µM (active),–
O=C(N/N=C/c1cn(-c2ccccc2)nc1-c1cc2ccccc2o1)c1cccnc1,inactive,–
COc1ccc(C(CNC(=O)c2ccc(C)c(S(=O)(=O)Nc3ccccc3OC)c2)N2CCCC2)cc1 (stereo not drawn),inactive,–
CCNC(=S)N/N=C/c1ccco1,inactive,–
CNC(=S)N/N=C/C1=CCC2CC1C2(C)C (stereo not drawn),inactive,–
Cc1cc(C)n(-c2nc(NC(C)C)nc(NC(C)C)n2)n1,inactive,–
COc1cc(C(c2nnnn2C(C)(C)C)N2CCN(C)CC2)cc(OC)c1OC (stereo not drawn),inactive,–
O=C(NCc1ccco1)c1cccn2c(=O)c3c4c(sc3nc12)CCCC4,inactive,–
CCCCC(=O)N1CCCC(c2nc(-c3cccc(OC)c3)no2)C1 (stereo not drawn),inactive,–
O=[N+]([O-])c1cc([N+](=O)[O-])c2cc3ccccc3nc2c1,inactive,–
CCOc1ccc(CC(=O)Nc2ccc(S(=O)(=O)Nc3cc(C)on3)cc2)cc1OCC,inactive,–
COc1ccc(N2C(=O)C(CC(=O)Nc3ccc(Cl)cc3)N(NC(=O)c3cccc(F)c3)C2=S)cc1 (stereo not drawn),inactive,–
CCOc1ccc(C(C)=O)cc1COC(=O)c1ccc2c(c1)NC(=O)CS2,4.61 µM (active),–
CCNc1nc(NC(C)CC)nc(ON=C(C)C)n1 (stereo not drawn),32.6 µM (active),–
CCNC(=S)N/N=C(\C)c1cccc(OC)c1,inactive,–
CCCN(CC(=O)Nc1ccc(Cl)cc1Cl)C(=O)/C=C/c1ccco1,inactive,–
Clc1ccc(OCc2nc(-c3ccccn3)n[nH]2)cc1,inactive,–
O=C1NC(=NCc2ccccc2)S/C1=C/c1ccc(O)cc1,23.1 µM (active),–
CCc1cc2c(=O)[nH]c(-c3ccccn3)nc2s1,inactive,–
O=C(NC(=S)N1CCCCCC1)c1ccccc1Cl,inactive,–
CNc1sc(C(=O)c2ccccc2F)c(N)c1-c1nc2ccccc2s1,18.4 µM (active),–
O=C(CSc1n[nH]c(=O)n1-c1cccnc1)N1CCOCC1,inactive,–
Cc1ccc(N=C2NC(=O)/C(=C/C=C/c3ccco3)S2)cc1,inactive,–
